# Data from PubChem BioAssay AID540267 (National Center for Advancing Translational Sciences (NCATS), 2011).
# The whole screen tested about 340,000 compounds, of which about 530 (0.16%) were called active. Not shown: some 2% with an inconclusive outcome. No stated cut-off is given here; in the data, active means activity change below about -80%; inconclusive means between about -30% and that limit; inactive means weaker than that. The entries come from a sample that favours actives as a whole.
# Assay: Small Molecules that selectively kill Giardia lamblia: qHTS;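 further: parasites exposed to compound for two days anaerobically before the ATP read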
# Details: Giardia lamblia trophozoite viability; at 7.66 µM; active compounds read low
# Outline: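 Anaerobic 48 hrs incubation at 37 deg C of 100 trophozoites/well with test compounds; ATPLite 1-Step luminescence, 15-30 min RT, reports cellular ATP as viability.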
# On the % scale 0 is the no-effect control and ±100 the full control effect.
row,SMILES,activity change
1,CNN/C(N=Cc1ccc([N+](=O)[O-])s1)=N\S(=O)(=O)c1cc(C)c(Cl)cc1SCc1ccccc1,-85.8% (active)
2,Cc1ncc([N+](=O)[O-])n1CCOC(=O)c1ccc(Br)cc1,-80.4% (active)
3,CCC(=O)c1ccc(OCC(=O)N(CC)CC2COc3ccccc3O2)cc1 (stereo not drawn),5.76% (inactive)
4,C=CCSc1nnc(N2C(=O)C(O)=C(C(=O)c3ccco3)C2c2ccc(F)cc2)s1 (stereo not drawn),-13.6% (inactive)
5,CC(=NNC(=O)c1ccncc1)c1ccc(Cl)c(Cl)c1,-4.59% (inactive)
6,COc1cc(OC)c2c(C)cc(=O)oc2c1C(CCN1CCCCC1)c1ccc(N(C)C)cc1 (stereo not drawn),8.97% (inactive)
7,COc1ccc(CN2CCC(=O)c3ccccc3S2(=O)=O)cc1,-21.5% (inactive)
8,O=C(COc1ccccc1[N+](=O)[O-])N/N=C/c1ccc[nH]1,5.97% (inactive)
9,COc1cc(OC)c2c(c1C(CCN1CCCCC1)c1ccc(N(C)C)cc1)OC(=O)CC2c1ccc(N(C)C)cc1 (stereo not drawn),7.67% (inactive)
10,CCNC(=O)Nc1ccc(S(=O)(=O)Nc2cnc(C)nc2C)cc1,-28.2% (inactive)
11,C[C@H](NC(=O)C1CCN(S(=O)(=O)c2ccccc2)CC1)C(=O)NCc1ccccc1,10.6% (inactive)
12,COc1ccc(CN(Cc2ccccc2)C(=O)c2ccc(O)cc2)cc1COc1ccc(NC(C)=O)cc1,41.3% (inactive)
13,CCOc1cc2[nH]c(=O)n(CCC(=O)NCc3ccc(OC)cc3)c(=O)c2cc1OCC,-9.64% (inactive)
14,Cc1c(C=O)c2ccccc2n1CC(=O)O,21.1% (inactive)
15,Cc1ccc(CNC(=O)C2(C(F)(F)F)C/C(=C\CCO)CCCO2)o1 (stereo not drawn),-14.6% (inactive)
16,CC(Nc1nc(N2CCCC2)nc2ccccc12)c1ccccc1 (stereo not drawn),3.32% (inactive)
17,CCOC(=O)C1CCCN(C(=O)COc2ccc(N(C)S(=O)(=O)c3ccc(C)cc3)cc2)C1 (stereo not drawn),-1.39% (inactive)
18,CCOc1ccc(S(=O)(=O)N2CCN=C2Cc2ccccc2)cc1C,-28.6% (inactive)
19,O=C(c1cccc(F)c1)N1CCN(c2ccc([N+](=O)[O-])c3cccnc23)CC1,-82.8% (active)
20,CCCC1OC23CCCCC2C(C#N)(C#N)C1(C#N)C(=N)O3 (stereo not drawn),1.74% (inactive)
21,CCN(CC)S(=O)(=O)c1ccc(N2CCCC2)c(NC(=O)c2ccc([N+](=O)[O-])o2)c1,-96.4% (active)
22,CCN(CC)/[N+]([O-])=N/Oc1cc(O/[N+]([O-])=N/N2CCCC2CO)c([N+](=O)[O-])cc1[N+](=O)[O-] (stereo not drawn),9.52% (inactive)
23,CN(CCC#N)c1ncnc2scc(-c3ccccc3)c12,-2.98% (inactive)
24,C=CCn1c(CCNC(=O)c2ccccc2F)nnc1SCC(=O)Nc1ccc(OC)cc1,1.96% (inactive)

row,SMILES,activity change
1,COc1ccc(-n2cnc3cc(NCc4ccco4)ccc32)cc1,-16.4% (inactive)
2,O=c1onc(-c2c(F)cccc2F)n1-c1ccccc1Cl,-18.5% (inactive)
3,COc1ccc(-c2ccc(OC)c(C3C4C=CCC(C)C4C(=O)N3Cc3ccccc3)c2)cc1C (stereo not drawn),12.9% (inactive)
4,O=C(NCc1ccccn1)[C@]1(C(F)(F)F)C[C@H](CCc2ccccc2)CCCO1,-0.242% (inactive)
5,OC[C@@H]1O[C@H](n2cnc3c(SCc4ccccc4)ncnc32)[C@H](O)[C@H]1O,7.24% (inactive)
6,CC(Nc1nc(N2CCN(CCO)CC2)nc2ccccc12)c1ccccc1 (stereo not drawn),-93.8% (active)
7,CCCN1CCC(=O)N(C(CSc2ccc(C)cc2)Cc2ccccc2)CC1 (stereo not drawn),13% (inactive)
8,O=C(c1ccc2c(=O)n(Cc3ccco3)c(=S)[nH]c2c1)N1CCCC1,4.07% (inactive)
9,CCN(CC)S(=O)(=O)c1ccc(N2CCOCC2)c(NC(=O)c2ccc(=O)n(C)n2)c1,-7.96% (inactive)
10,COc1ccc(-c2nc(=N)sn2-c2ccccc2)cc1,5% (inactive)
11,CCOC(=O)CSc1nnc(CNC(=O)c2ccco2)n1-c1ccc(F)cc1,-0.714% (inactive)
12,Cc1cccc(NS(=O)(=O)c2ccc(-c3cnc(C4CC4)o3)cc2)c1,23.1% (inactive)
13,COc1ccc(C(=O)Nc2cccc(NC(=O)c3ccc(OC)cc3OC)n2)c(OC)c1,-19% (inactive)
14,CCN(CC)CCCNC(=O)c1c(O)c2cc(F)cc3c2n(c1=O)C(C)CC3 (stereo not drawn),31% (inactive)
15,N#Cc1c(N)nc2c(c1N)CC(C(F)(F)F)O2 (stereo not drawn),-7.55% (inactive)
16,CCOCN(C(=O)Cn1c(C(C)O)nc2ccccc21)c1c(C)cccc1CC (stereo not drawn),8% (inactive)
17,CCCNC(=O)c1onc(CSc2ccc(F)cc2)c1C(=O)NC(C)C,23.4% (inactive)
18,O=C1c2ccccc2C(=O)N1c1ccc(S(=O)(=O)N2CCOCC2)c2ccccc12,-26.6% (inactive)
19,CC1(C)OC(=O)N2CCc3ccccc3C21C (stereo not drawn),-12.9% (inactive)
20,CN(C(=O)c1cc2c(=O)n3ccccc3nc2s1)C1CCCCC1,9.98% (inactive)
21,O=C(O)C1CC=CC2CCN(C3CCCCC3)C(=O)C21 (stereo not drawn),-16.4% (inactive)
22,O=[N+]([O-])c1ccc(C=Nc2ccc(Cl)cc2Cl)s1,12% (inactive)
23,c1ccc(-c2ccc(OCCN3CCOCC3)cc2)cc1,19.5% (inactive)
24,Cc1ccc(SCC(CC(C)C)N2CCN(CCc3ccccc3)CCC2=O)cc1 (stereo not drawn),-1.92% (inactive)

row,SMILES,activity change
1,C/C(=N\Nc1nncc2ccccc12)c1ccc(Cl)c([N+](=O)[O-])c1,-7.6% (inactive)
2,CCOc1ccc(C(=O)NC(C(=O)NCc2ccccn2)C(C)C)cc1 (stereo not drawn),-4.15% (inactive)
3,COc1cc2c(cc1OC)C(/C=C/c1ccco1)=NCC2,-3.82% (inactive)
4,CCN(CC)C(=O)COc1coc(CN2CCN(Cc3ccccc3)CC2)cc1=O,-13.6% (inactive)
5,[O-][n+]1ccc(OCc2ccccc2)cc1,23.2% (inactive)
6,Cn1c(SCC(=O)Nc2ccc(Br)cc2F)nnc1-c1ccco1,-12.3% (inactive)
7,COc1ccc(-c2ccc(C3C4C=CCCC4(C)C(=O)N3Cc3ccccc3)c(F)c2)cc1OC (stereo not drawn),5.8% (inactive)
8,CCc1nn(CC(=O)N2CCN(CC)CC2)c(=O)c2cccn12,-17.4% (inactive)
9,CCCN1CCC(=O)N(C(CSc2ccc(OC)cc2)Cc2ccccc2)CC1 (stereo not drawn),-25.3% (inactive)
10,O=[N+]([O-])c1ccc(S(=O)(=O)N2CCN(c3nc(-c4ccccc4)nc4ccccc34)CC2)cc1,-1.14% (inactive)
11,NCCCNC(=S)NCCCN(Cc1ccc(Cl)cc1)c1ccc(Br)cn1,-3.06% (inactive)
12,O=c1c([N+](=O)[O-])cccn1Cc1ccc(F)cc1Cl,-94.3% (active)
13,Cc1ccc(-c2nnc3ccc(SCC(N)=O)nn23)cc1,5.27% (inactive)
14,CN(C)Cc1cn(-c2ccccc2)nc1-c1ccccc1,2.86% (inactive)
15,Cc1ccc2oc(C(=O)N3CCN(C)C[C@@H]3C(C)C)c(C)c2c1,11.8% (inactive)
16,Cc1ccc(NC(=O)C(C)OC(=O)Cc2c[nH]c3ccccc23)cc1S(=O)(=O)N1CCOCC1 (stereo not drawn),-9.72% (inactive)
17,c1ccc(Cn2nnc3c(N4CCCCC4)ncnc32)cc1,6.21% (inactive)
18,COC(=O)C1=C(C)N(C)C(=O)NC1c1ccc([N+](=O)[O-])o1 (stereo not drawn),-87.4% (active)
19,CCN(CC)S(=O)(=O)c1cc(C(=O)Nc2cc(S(=O)(=O)N3CCOCC3)ccc2N2CCCC2)ccc1F,-19.1% (inactive)
20,O=[N+]([O-])c1ncc(Br)cc1Nc1ccccc1,-90.1% (active)
21,CC1C/C(=N/NC(=O)c2cccs2)CC(C)(C)C1 (stereo not drawn),4.93% (inactive)
22,COc1ccc(S(=O)(=O)N2CCOCC2)cc1NC(=O)Cc1c(F)cccc1Cl,0.481% (inactive)
23,CNC(=O)[C@]1(C(F)(F)F)C[C@H](CCc2ccccc2)CCCO1,-0.81% (inactive)
24,O=C1CC(c2ccccc2)CC2=C1C(c1ccco1)n1nc(C(F)(F)F)nc1N2 (stereo not drawn),14.6% (inactive)

row,SMILES,activity change
1,COc1ccc(Br)cc1C1C2C=CCC(C)C2C(=O)N1Cc1ccccc1 (stereo not drawn),20% (inactive)
2,Cc1cc(C(=O)N/N=C/c2cc([N+](=O)[O-])cc(C)c2O)n[nH]1,-15.8% (inactive)
3,COc1cc2nc(CN(C)Cc3ccc(F)cc3)[nH]c(=O)c2cc1OC,1.83% (inactive)
4,COc1ccc(CN2CCc3nc(Nc4ccccc4)ncc3C2)c(OC)c1OC,-13.9% (inactive)
5,CCOc1nc(NCCN2CCOCC2)nc(Nc2ccc(C)cc2)n1,17.9% (inactive)
6,Cc1cccc(/C=N/NC(=O)CNc2cccc3ccccc23)n1,-9.25% (inactive)
7,O=C(Nc1ncc([N+](=O)[O-])s1)C1COc2ccccc2O1 (stereo not drawn),-95.9% (active)
8,CC1CC(C)(C)CC2(C1)NC(=O)N(CC(=O)Nc1nccs1)C2=O (stereo not drawn),7.14% (inactive)
9,Oc1ccc(Cl)cc1C1C=C(c2ccc3c(c2)OCO3)NC(c2c(F)cccc2Cl)N1 (stereo not drawn),-23.4% (inactive)
10,c1ccc2cc3c(NCCN4CCOCC4)ccnc3cc2c1,-97.2% (active)
11,COc1ccc(C(CCN2CCOCC2)c2c(OC)cc(OC)c3c2OC(=O)CC3c2ccc(OC)cc2)cc1 (stereo not drawn),12.9% (inactive)
12,COc1cc(SC)ccc1C(=O)Nc1nc(C)cs1,-94.7% (active)
13,O=C(NNC(=O)c1ccccc1[N+](=O)[O-])Nc1ccccc1C(F)(F)F,-21.9% (inactive)
14,O=C(CCc1ccccc1)Nc1ncc([N+](=O)[O-])s1,-95.3% (active)
15,CC(C)Cn1c(N)c(C(=O)COC(=O)C2CCCN2C(=O)c2cccs2)c(=O)n(C)c1=O (stereo not drawn),20.2% (inactive)
16,CC(Nc1nc(N2CCOCC2)nc2ccccc12)c1ccccc1 (stereo not drawn),4.71% (inactive)
17,COC(=O)c1ccc(NC(=O)CN(c2ccc(C)cc2)S(=O)(=O)c2c(C)n[nH]c2C)cc1,12.5% (inactive)
18,COc1ccc2c(c1)CC[C@@H]1[C@@H]2CC[C@]2(C)C(=O)CC[C@@H]12,2.55% (inactive)
19,COc1ccc2c(C)cc(SCC(=O)NCC3CCCO3)nc2c1 (stereo not drawn),-1.83% (inactive)
20,O=C(Cc1ccccc1)Nc1c(C(=O)N2CCCCCC2)cnn1-c1ccccc1,7.39% (inactive)
21,CC(C)(C)c1cc(C(=O)N/N=C/c2ccc([N+](=O)[O-])s2)n[nH]1,-93% (active)
